CSC inhib: cancer stem cell inhibition; cancer stem cell-like cells viability, luminescence; inhibition, % at 7.5 µM; hit rate 1.1% among 300,000; AID 2717; in the data active means inhibition above about 75%; tested in HMLE shEcad cells
MPTP block: permeability transition pore inhibition. isolated mouse mitochondria, Ca2+ swelling absorbance, 30 min. inhibition, % at 10 µM. hit rate 1.4% among 360,000;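 active means inhibition of 50% or more, scaled per plate between neutral and stimulator controls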
SKKanGAS inh: SKKanGAS growth inhibition; AID 1662; S. pyogenes SKKanGAS, kanamycin growth, BacTiter-Glo, 6 h; hit rate 1.3% among 300,000; inhibition, % at 7.5 µM;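 active means mean replicate score, as percent of positive control median, at least 50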;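 further: strain carries kanamycin resistance gene driven by streptokinase promoter and grows in 40 µg/ml kanamycin; loss of luminescence reflects streptokinase promoter inhibition or plain growth inhibition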
GRIN3A LBD mod: NR3A (human) ligand-binding domain modulation; NR3A LBD differential scanning fluorimetry, Tm shift; 0% = protein alone, 100% = glycine-bound protein; AID 1259313; Tm shift relative to glycine control, % at 25 µM; hit rate 2.5% among 340,000;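 active means melting temperature shift of at least 10% of the positive control shift, at one fixed dose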
Mdm2 MdmX PPI: disrupts the human Mdm2-MdmX interaction; O15151+Q00987; SaOS-2 split-luciferase Mdm2/MdmX complementation, luminescence; inhibition, % at 8 µM; hit rate 3% among 330,000;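 active means inhibition of at least 50% at 8 µM in the primary screen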
Target sequence (O15151 whole entry, looked up): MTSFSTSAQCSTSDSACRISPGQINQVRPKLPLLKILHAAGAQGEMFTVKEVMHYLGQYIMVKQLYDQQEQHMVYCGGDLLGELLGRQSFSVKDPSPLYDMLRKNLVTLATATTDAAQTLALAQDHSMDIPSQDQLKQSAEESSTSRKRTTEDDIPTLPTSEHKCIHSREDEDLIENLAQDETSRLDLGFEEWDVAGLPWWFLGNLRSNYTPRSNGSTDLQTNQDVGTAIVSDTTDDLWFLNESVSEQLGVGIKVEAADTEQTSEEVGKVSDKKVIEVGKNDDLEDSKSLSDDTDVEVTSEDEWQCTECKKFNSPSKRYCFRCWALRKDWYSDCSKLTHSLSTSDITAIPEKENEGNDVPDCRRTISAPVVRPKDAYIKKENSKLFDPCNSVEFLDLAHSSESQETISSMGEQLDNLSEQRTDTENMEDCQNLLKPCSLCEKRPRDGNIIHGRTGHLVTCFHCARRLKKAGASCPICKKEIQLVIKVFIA
Target sequence (Q00987 whole entry, looked up): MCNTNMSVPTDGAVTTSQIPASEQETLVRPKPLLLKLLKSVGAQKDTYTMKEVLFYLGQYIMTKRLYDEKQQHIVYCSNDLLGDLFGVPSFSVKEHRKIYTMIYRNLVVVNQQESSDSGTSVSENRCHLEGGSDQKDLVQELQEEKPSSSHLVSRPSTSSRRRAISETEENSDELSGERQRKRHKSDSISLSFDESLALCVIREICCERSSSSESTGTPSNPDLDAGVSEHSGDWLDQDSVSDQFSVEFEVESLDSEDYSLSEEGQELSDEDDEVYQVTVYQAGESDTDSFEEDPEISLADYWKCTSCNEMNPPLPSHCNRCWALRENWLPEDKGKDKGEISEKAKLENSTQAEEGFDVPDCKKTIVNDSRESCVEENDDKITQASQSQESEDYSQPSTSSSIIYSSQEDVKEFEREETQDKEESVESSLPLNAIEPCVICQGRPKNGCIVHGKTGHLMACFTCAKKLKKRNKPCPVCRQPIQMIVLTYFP
Beta apoptosis: blocks beta cell apoptosis; INS-1E cytokine-induced death, ATP luminescence, 48 h; percent of positive-control rescue, neutral wells zero; protection from apoptosis, % (test concentration not listed); hit rate 0.8% among 300,000;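 active means Every replicate reaches about 75%, or at least half do and their mean reaches it too, limit read from the data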;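 further: higher means more ATP so stronger rescue from cytokine killing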
Mdm2-MdmX conf: confirmation of human Mdm2/MdmX interaction inhibitors | shares compounds with Mdm2 MdmX PPI | Mdm2-MdmX binding, luminescent assay | inhibition, % at 8 µM | hit rate 55% among 10,000 | AID 489028; in the data active means inhibition above about 40%
Full FLuc ctr: full-length luciferase inhibition in Mdm2/MdmX counter-screen; shares compounds with Mdm2 MdmX PPI; SaOS-2 full-length luciferase counterscreen, luminescence; inhibition, % at 8 µM; hit rate 77% among 6,200;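 active means mean inhibition at 8 µM reaching about 37%, which flags the compound as non-specific, limit read from the data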;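 further: p53-null SaOS-2 cells with luciferase driven by a doxycycline-inducible promoter; compound on cells about two nights before reading with doxycycline added after day one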
Of the large screens only hits and unclear results are named; the others gave an inactive call (follow-up assays come after a bar, where shown); ! = a repeat was not active. Shown are actives, neighbours in structure and some others; about 6.9% of the full set was active somewhere.

Cc1ccccc1NC(=O)Cn1cnc2c(oc3ccccc32)c1=O	none
C/C(N)=C(/C#N)C(=O)COc1ncnc2ccccc12	none
COc1ccc(C2Oc3ccccc3C3=C2C(c2cccs2)n2ncnc2N3)cc1 (stereo not given)	SKKanGAS inh 78, Mdm2 MdmX PPI 72 | Mdm2-MdmX conf 70 | Full FLuc ctr inactive
COc1cc2[nH]c(=O)n(CCC(=O)N3CCN(c4cc(Cl)ccc4C)CC3)c(=O)c2cc1OC	Mdm2 MdmX PPI 75.3 | Mdm2-MdmX conf inactive
COc1ccc2nc(C)cc(SCC(=O)NNC(=O)COc3ccccc3)c2c1	none
O=C(NCc1ccccc1)C1CCCN(C(=O)NCc2ccccc2)C1 (stereo not given)	none
CCC1(CC)NC(=O)N(CC(=O)NC(=O)NCc2ccccc2)C1=O	none
COc1ccccc1CNC(=O)CSc1nnc2ccc(-c3cccnc3)nn12	none
CCOC(=O)C(C(=O)OCC)c1cc(Br)c2noc3c2c1C(=O)c1ccccc1-3	CSC inhib 116.9, SKKanGAS inh 91.0, Mdm2 MdmX PPI 100.3 | Mdm2-MdmX conf 95.2 | Full FLuc ctr inactive
O=C(Nc1cccc(Cl)c1)c1nc[nH]c1C(=O)NCCN(CCNC(=O)c1[nH]cnc1C(=O)Nc1cccc(Cl)c1)CCNC(=O)c1[nH]cnc1C(=O)Nc1cccc(Cl)c1	Mdm2 MdmX PPI 75 (no result: CSC inhib, SKKanGAS inh) | Mdm2-MdmX conf inactive
NC1=NC(c2ccc(F)cc2)n2c(nc3ccccc32)N1 (stereo not given)	none
NC1=NC[C@H](Cc2ccccc2)N1CCc1cc(C(F)(F)F)cc(C(F)(F)F)c1	Mdm2 MdmX PPI 63.2 | Mdm2-MdmX conf inactive
O=C(CSc1n[nH]c(-c2ccncc2)n1)Nc1ccccc1C(F)(F)F	none (no result: Beta apoptosis)
O=C(Nc1ccc(-c2nc3ccc(NC(=O)c4cccs4)cc3[nH]2)cc1)c1cccs1	CSC inhib 102, GRIN3A LBD mod 30, Mdm2 MdmX PPI 95 | Mdm2-MdmX conf 47 | Full FLuc ctr inactive
CCCCCCCCCCOC(=O)Cn1c(COc2ccc(OC)cc2)[n+](C)c2ccccc21	CSC inhib 103!, Mdm2 MdmX PPI 85, Beta apoptosis 114 | Mdm2-MdmX conf 76 | Full FLuc ctr inactive
CCOC(=O)C1CCN(S(=O)(=O)c2cc3c4c(c2)C(C)C(=O)N4CCC3)CC1 (stereo not given)	none
CCOC(=O)c1sc2ncn(CC(=O)Nc3cc(C)on3)c(=O)c2c1C	Mdm2 MdmX PPI 55 (no result: CSC inhib, SKKanGAS inh, Beta apoptosis) | Mdm2-MdmX conf inactive
CCN1C(=O)[C@H]2[C@@H](c3ccc(-c4cccc(Cl)c4)c(OC)c3)N[C@@](Cc3ccccc3)(C(=O)OC)[C@H]2C1=O	Mdm2 MdmX PPI 52 | Mdm2-MdmX conf inactive | Full FLuc ctr 54
CCOc1ccc(NC(=O)c2ccc3nccnc3c2)cc1	none
CCCCCCCCCCOC(=O)Cn1c(COc2ccccc2C)[n+](C)c2ccccc21	CSC inhib 106, SKKanGAS inh 83, GRIN3A LBD mod 31, Mdm2 MdmX PPI 89, Beta apoptosis 110 | Mdm2-MdmX conf 69 | Full FLuc ctr inactive
Cc1ccc(-n2nnnc2SC(C(=O)c2c[nH]c3ccccc23)c2ccccc2)cc1 (stereo not given)	CSC inhib 86, Mdm2 MdmX PPI 60 | Mdm2-MdmX conf 65 | Full FLuc ctr 56
O=C(Nc1cccc(-c2cnc3ccccc3n2)c1)c1ccccc1	Mdm2 MdmX PPI 57.4 | Mdm2-MdmX conf inactive
CCOC1=NN(c2ncc(C(F)(F)F)cc2Cl)C(=O)/C1=C/N(C)C	Mdm2 MdmX PPI 70 | Mdm2-MdmX conf inactive
Cc1cccc(NC(=O)c2ccc(S(=O)(=O)N3CC(C)OC(C)C3)cc2)n1 (stereo not given)	none
COc1ccc(NC(=O)c2ccccc2NC(=O)CN2CCCCCC2)cc1	none (no result: CSC inhib, SKKanGAS inh)
Cc1cccc(C)c1NC(=O)COc1ccc2c(C)c(Cc3ccccc3)c(=O)oc2c1C	Mdm2 MdmX PPI 97 | Mdm2-MdmX conf inactive
Cc1ccc(-c2nc3cccnc3o2)cc1NC(=O)COc1ccc(Cl)cc1C	Mdm2 MdmX PPI 85 | Mdm2-MdmX conf inactive
CCOC(=O)c1ccc(N2CCCCC2)c(NS(=O)(=O)c2ccc(C)cc2)c1	Mdm2 MdmX PPI 59 | Mdm2-MdmX conf 46 | Full FLuc ctr 67
O=CC(O)C1OC(=O)C(O)C1O (stereo not given)	none (no result: CSC inhib, SKKanGAS inh, Mdm2 MdmX PPI, Beta apoptosis)
COc1cccc2sc3ccc(C#CC4(O)CCCCC4)cc3c(=O)c12	none
O=C(NN=Cc1ccc(Cl)cc1Cl)c1ccccc1	none (no result: CSC inhib, SKKanGAS inh, GRIN3A LBD mod, Mdm2 MdmX PPI, Beta apoptosis)
NC1=C(c2ccccc2)C(=O)NC1=O	none (no result: Beta apoptosis)
c1ccc2c(-c3ccc(OCCN4CCCCC4)cc3)c(-c3ccsc3)sc2c1	CSC inhib 103.4, Mdm2 MdmX PPI 68.4 (no result: SKKanGAS inh) | Mdm2-MdmX conf inactive
O=C(O)COc1ccc(NC(=O)c2ccc(NC(=O)c3ccco3)cc2)cc1	none
O=C1c2cccc3c([N+](=O)[O-])ccc(c23)C(=O)N1c1nccs1	CSC inhib 79.4, GRIN3A LBD mod 10.2, Mdm2 MdmX PPI 92.4 | Mdm2-MdmX conf 90.2 | Full FLuc ctr inactive
COc1ccc(CNCCC(c2ccccc2)c2ccc3c(c2)OCO3)cc1 (stereo not given)	Mdm2 MdmX PPI 66.5, Beta apoptosis 85.4 | Mdm2-MdmX conf inactive
Cc1cc(C(=O)N/N=C\c2cc(C(C)(C)C)ccc2O)n[nH]1	Mdm2 MdmX PPI 65.3 | Mdm2-MdmX conf 59.9 | Full FLuc ctr 41.0
CCOc1ccc(C(=O)NCC(=O)NCC2CCCCC2)cc1OCC	none
CN(C(=O)COC(=O)C1=COCCO1)c1c(N)n(Cc2ccccc2)c(=O)[nH]c1=O	none
COc1ccc(-n2nc(C#N)c(Cl)cc2=O)cc1	Mdm2 MdmX PPI 100 (no result: CSC inhib, SKKanGAS inh, Beta apoptosis) | Mdm2-MdmX conf 100 | Full FLuc ctr 53
Cn1c2ccccc2c(=O)c2c(=O)n(C3CCCCC3)c(-c3ccco3)nc21	Mdm2 MdmX PPI 79.7 (no result: Beta apoptosis) | Mdm2-MdmX conf 65.8 | Full FLuc ctr 90.0
CCN(Cc1ccccc1)S(=O)(=O)c1ccc(C(=O)N(CCCN(C)C)c2nc3ccc(F)cc3s2)cc1	none
Cc1occc1C(=O)N1CCN(c2ccc(Cl)c(Cl)c2)CC1	none
Cc1ccc(Nc2c(-c3ccccn3)nc3cc(C)ccn23)cc1	CSC inhib 98.2, SKKanGAS inh 100.9, Mdm2 MdmX PPI 91.6, Beta apoptosis 103.5 | Mdm2-MdmX conf 89.2 | Full FLuc ctr 54.9
O=C(Cn1nnc2ccccc2c1=O)NCCc1ccc(Cl)cc1Cl	none
Cc1ccc(Nc2nc(N)nc(CSc3nnc(-c4ccncc4)o3)n2)cc1	Mdm2 MdmX PPI 67 | Mdm2-MdmX conf inactive
O=C(CSc1nc2cc(Cl)ccc2c(=O)n1Cc1ccco1)Nc1ccc(S(=O)(=O)N2CCOCC2)cc1	none
COC(=O)c1cc(S(=O)(=O)N2CCN(c3cccc(C)c3C)CC2)c[nH]1	none

Screening data: PubChem, several laboratories
